Shown are actives, neighbours in structure and some others; about 8.1% of the full set was active somewhere.
ClpP mod: qHTS Assay for Activators of ClpP; AID 651965, 2013; 340,000 tested, 1.9% active; ATP-dependent Clp protease proteolytic subunit (Bacillus subtilis (strain 168)), P80244; Potency, µM (series often up to 57.5 µM); purified B. subtilis ClpP, FRET peptide cleavage, 20 min; active = well fitted falling curve with a large enough effect; inconclusive = small, poorly fitted or top-dose-only effect; inactive = no such curve, though single readings can be large or run the other way; also: the source files actives as falling curves though it sought activators and does not explain the sign; nearly all actives have a fitted effect of over 65% in size
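FRET quenching reversal measured ClpP activation: 10 microg/mL B. subtilis ClpP at pH 8 with the FRET-FV decapeptide, read at 430 nm after 320 nm excitation. The 20-min minus 0-min signal was scaled between DMSO/no-enzyme wells and ADEP (5.8 microM final).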
Sfp inh: blocks B. subtilis Sfp PPTase activity. AID 1490. 310,000 tested, 3.5% active. Q9F4F7. Biochemical Sfp PPTase activity, qHTS. Potency, µM, usual class: inhibitors;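 also: the enzyme is Sfp with the accession as filed and its product quenches rhodamine fluorescence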
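Sfp 15 nM + cpd, 15 min RT; start w/ rhodamine-CoA 5 uM, BHQ-2-YbbR 12.5 uM (final); 50 mM Hepes pH 7.6, 10 mM MgCl2, 0.01% NP-40, 0.01% BSA; read 525/598 nm at 0 and 30 min.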
RORgamma inh: inhibitors of mouse ROR gamma transcriptional activity | P51450 | Drosophila S2 Gal4-RORgamma UAS-luciferase reporter, 20 h | Potency, µM (highest dose often 53.6 µM), most hits filed as inhibitors | 310,000 tested, 5.4% active | AID 2551; also: nearly all actives have a fitted effect of over 60% in size
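Read-out: Photinus luciferase luminescence; inhibitors lower reporter signal. Insect Schneider cells with Gal4-ROR gamma fusion under metallothionein promoter, UAS reporter; 700 uM final copper sulfate induction, 20 hr, ambient temperature.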
Epigenetic reg: derepresses silenced GFP reporter in murine cells | murine LDR cells, GFP reporter derepression, 30 h | Potency, µM (highest dose often 53.9 µM), hits mostly activators | 280,000 tested, 0.2% active | AID 1865; also: nearly all actives have a fitted effect of over 60% in size
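GFP-positive cell count by laser-scanning cytometry (objects 20–120 um) after 30 h, 37 C compound exposure of murine LDR cells; reporter is CMV-GFP integrated at a silenced locus, inducible by HDAC or DNMT inhibitors.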
VP16 counter: Gal4-VP16 reporter inhibition counter-screen | Drosophila S2 Gal4-VP16 UAS-luciferase, luminescence, 20 h | Potency, µM (titrated, usually from 53.6 µM), actives largely listed as inhibitors | 310,000 tested, 3.5% active;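 also: Gal4-VP16 expression switched on by copper sulfate through the metallothionein promoter; nearly all actives have a fitted effect of over 50% in size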
PINK1 expr mod: modulators of PINK1 expression. Potency, µM (doses to about 76.6 µM), most hits filed as activators. AID 624263. PINK1 immunofluorescence, high-content cytometry, 24 h. 410,000 tested, 0.2% active; active = well fitted activation curve with a large enough effect; inconclusive = small, poorly fitted or top-dose-only effect; cell line not stated here; also: nearly all actives have a fitted effect of over 65% in size
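Stable cell line, 250 cells/well, 12 h attachment; compounds pinned at 5 concentrations, 24 h; CCCP control. Fixed with nuclear dye, primary antibodies 12 h at 10 degrees C, secondary plus cell stain; laser-scanning cytometer read.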
Numbers stand for hits; – = inactive; ? = inconclusive; · = not tested or not shown. Unless noted, calls follow the shape of the dose curve; as a rule, active = well fitted curve in the direction sought with a large enough effect; inconclusive = small, poorly fitted or top-dose-only effect, or another doubt; inactive = no such curve, though single readings can be large; an effect the other way counts as inactive or inconclusive.

SMILES	ClpP mod	Sfp inh	RORgamma inh	Epigenetic reg	VP16 counter	PINK1 expr mod
Clc1ccc(-n2cccc2CN2CCc3c([nH]c4ccccc34)C2c2ccccn2)nc1 (stereo not drawn)	–	–	13µM	–	–	–
CC(=O)Nc1ccccc1OCc1cc(=O)n2c3c(sc2n1)CCCC3	–	·	·	–	·	–
CN(C)c1ccc(-c2noc(C3CCN(S(=O)(=O)c4cccc(Cl)c4)CC3)n2)cc1	20µM	–	–	–	–	–
CN(C)c1ccc(/C=C2\NC(=O)NC2=O)cc1	–	·	·	·	·	–
CC1=C(/C=C/C(C)=C\C=C\C(C)=C\C=C\C=C(C)\C=C\C=C(C)\C=C\C2=C(C)C[C@@H](O)CC2(C)C)C(C)(C)C[C@H](O)C1	·	?	?	·	–	·
Cn1c(/C(C#N)=C(\O)CN2CCN(Cc3ccccc3)CC2)nc2ccccc21	–	–	5.62µM	–	22.4µM	–
C/C(CC(=O)Nc1ccc2ccccc2c1)=N\NC(=O)c1cnccn1	–	–	–	–	–	–
Oc1ccccc1N=Cc1c(O)ccc2oc3c(c12)CCCC3	–	–	3.2µM	–	10µM	–
COc1ccc(NC(=O)CSc2nc3ccccc3n2CC(=O)N2CCCC(C)C2)cc1 (stereo not drawn)	–	·	·	–	·	–
C/C(=N\NC(=O)c1cc2ccccc2cc1O)c1cccs1	–	–	–	·	?	–
Cc1cc(NC(=O)CN(C)S(=O)(=O)c2ccc(-c3ccc(=O)[nH]n3)s2)ccc1Br	–	–	13µM	·	?	–
COC(=O)c1sccc1S(=O)(=O)N1CCC(n2c(CC3CCCC3)nc3cccnc32)CC1	·	·	·	·	·	–
C/C=C\C=C/C(=O)Nc1cccc(C2=NOC3(C2)C[C@@H](C(N)=O)N(C(=O)c2ccccc2)C3)c1 (stereo partly drawn)	·	11µM	–	–	–	·
CCOC(=O)CCSc1nc(C)c2cc(OC)ccc2n1	25.1µM	–	–	–	?	–
O=C1CCCC(O)=C1N=Nc1c(Cl)cc(Cl)cc1Cl	–	–	11.2µM	–	?	–
CCc1ccccc1NC(=O)Cn1c(=O)n(Cc2ccco2)c(=O)c2ccccc21	–	·	·	–	·	–
CC(C)c1nc2sc3c(c2c(=O)o1)CCCC3	–	–	?	–	–	–
Cc1ccnc(NC(=O)c2ccc(NS(=O)(=O)/C=C/c3ccccc3)cc2)c1	28µM	·	·	·	·	–
Nn1cnnc1N/N=C\c1ccc(-c2ccccc2[N+](=O)[O-])o1	–	45µM	?	–	?	–
CCCCn1c(CCC)nc([N+](=O)[O-])c1Sc1ccc(Cl)cn1	–	–	?	–	10µM	–
CN(C)S(=O)(=O)c1cccc(-c2nnc(SCc3cc(Cl)cc4c3OCOC4)n2N)c1	–	32µM	?	–	–	–
CC(=O)c1cccc(NS(=O)(=O)c2cccc(C(=O)O)c2)c1	·	·	·	–	·	·
Cc1ccc(-c2nnc(/C=C/c3ccccc3)o2)cc1	?	–	?	–	–	–
CC(C)C1=Nc2cccc3cccc(c23)N1	–	35µM	–	–	–	–
O=[N+]([O-])c1ccc(/C=C2\C=Cc3ccccc32)cc1	–	·	·	·	·	–
SMILES	ClpP mod	Sfp inh	RORgamma inh	Epigenetic reg	VP16 counter	PINK1 expr mod
Cc1cc(O)c(Oc2cc(C)cc(O)c2O)c(O)c1	–	5µM	18µM	?	?	–
CCCCN1C(=O)/C(=C/C=C2\SCCN2C)SC1=S	·	–	?	17.8µM	–	–
CCS(=O)(=O)c1nc(S(=O)(=O)c2ccc(C)cc2)c(NCc2ccccc2Cl)s1	–	·	·	–	·	–
COc1ccc(/C=N/n2c(=S)n(C)c3ccccc32)cc1OC	–	–	–	–	–	–
CCOC(=O)c1cccc(NC(=O)NCCc2c(C)nn(C)c2C)c1	–	·	·	–	·	–
Cc1ccc(CNC(=O)C(C)n2c(=O)cc(C(F)(F)F)c3c(C)nn(C)c32)cc1 (stereo not drawn)	–	·	·	–	·	–
Cc1ccc(-c2cn3cccnc3n2)cc1NC(=O)c1ccc(Br)o1	–	–	–	–	–	–
CCCCCCCCOC(=O)c1c(CSC(=N)N)n(C)c2cc(Br)c(OC(C)=O)cc12	–	39.8µM	?	–	?	–
Cc1cc(C)c(C(=O)COC(=O)c2ccc([N+](=O)[O-])o2)cc1C	·	–	?	–	–	–
CCOC(=O)c1[nH]c(C)c(C(=O)NCCc2ccccc2)c1C	–	·	·	–	·	–
CCOc1ccc(NC(=O)CSc2nc(-c3cccs3)cc(C(F)(F)F)c2C#N)cc1	–	·	·	–	·	–
O=C(O)c1ccc(NC2=C/C(=N/S(=O)(=O)c3ccccc3)c3ccccc3C2=O)cc1	·	–	11µM	–	7.9µM	–
O=C1OC(NC(=O)c2ccccc2)C(n2cc(CO)nn2)=C1Cl (stereo not drawn)	–	4µM	?	–	?	–

Bioassay records from PubChem BioAssay.
